Measured values published in the supplement of paper PMC12819154, “High-throughput peptide-centric local stability assay extends protein–ligand identification to membrane proteins, tissues and bacteria” (Nature Structural & Molecular Biology, 2025).

Compound: Nc1ncnc2c1ncn2[C@@H]1O[C@H](COP(=O)(O)OP(=O)(O)OP(=O)(O)O)[C@@H](O)[C@H]1O [adenosine 5'-triphosphate]
Test: log2 fold change of tryptic peptide abundance, ligand vs vehicle (limited proteolysis) (log2 ratio); higher = more trypsin-susceptible (destabilized)
Conditions: ligand concentration: 5 mM; sample: E. coli desalted lysate; replicate design: treated before aliquoting
Description: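 HT-PELSA: desalted E. coli K-12 BW25113 lysate (with 12 mM MgCl2) incubated with 5 mM ATP (pH 7) or water for 30 min at 25 C, then a 4 min trypsin pulse at 22 C. Peptides were quantified by DIA-MS (4 replicates). Value is the peptide log2 fold change (treated/control); negative = stabilized. Scale: negative = ligand-stabilized region.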
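Further: lysate desalted by size exclusion to strip endogenous ATP, peptide intensities built from DIA-NN precursor signals, and peptides missing any value discarded before comparison.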

Sequence of UniProt P26646 (P26646 whole entry): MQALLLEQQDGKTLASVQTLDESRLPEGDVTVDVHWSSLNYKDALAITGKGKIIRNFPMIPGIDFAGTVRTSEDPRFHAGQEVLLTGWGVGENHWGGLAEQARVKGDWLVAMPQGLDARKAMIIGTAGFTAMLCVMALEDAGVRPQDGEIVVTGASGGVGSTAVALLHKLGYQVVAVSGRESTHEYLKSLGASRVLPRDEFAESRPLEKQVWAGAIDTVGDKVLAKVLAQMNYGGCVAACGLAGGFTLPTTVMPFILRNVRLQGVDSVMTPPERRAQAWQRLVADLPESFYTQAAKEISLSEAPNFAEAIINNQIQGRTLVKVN
Sequence of UniProt P77611 (P77611 whole entry): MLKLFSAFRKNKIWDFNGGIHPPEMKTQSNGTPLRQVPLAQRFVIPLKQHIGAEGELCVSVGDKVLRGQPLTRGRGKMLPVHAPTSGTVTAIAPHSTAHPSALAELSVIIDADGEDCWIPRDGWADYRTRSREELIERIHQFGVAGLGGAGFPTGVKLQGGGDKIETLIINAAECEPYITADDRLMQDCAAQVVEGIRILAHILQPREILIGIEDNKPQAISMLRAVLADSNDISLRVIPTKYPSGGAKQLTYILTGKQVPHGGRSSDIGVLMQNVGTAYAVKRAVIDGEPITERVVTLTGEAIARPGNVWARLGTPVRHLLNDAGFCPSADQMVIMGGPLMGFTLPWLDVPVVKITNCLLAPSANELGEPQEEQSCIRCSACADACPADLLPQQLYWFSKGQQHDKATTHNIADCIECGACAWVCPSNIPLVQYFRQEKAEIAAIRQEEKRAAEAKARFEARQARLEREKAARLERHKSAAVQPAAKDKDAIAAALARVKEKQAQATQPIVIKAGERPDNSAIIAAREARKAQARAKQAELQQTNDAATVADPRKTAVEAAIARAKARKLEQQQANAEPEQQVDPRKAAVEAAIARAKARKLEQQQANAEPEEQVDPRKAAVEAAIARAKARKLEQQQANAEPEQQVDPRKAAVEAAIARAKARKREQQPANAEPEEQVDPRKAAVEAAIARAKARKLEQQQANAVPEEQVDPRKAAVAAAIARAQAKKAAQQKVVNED
Sequence of UniProt P22106 (P22106 whole entry): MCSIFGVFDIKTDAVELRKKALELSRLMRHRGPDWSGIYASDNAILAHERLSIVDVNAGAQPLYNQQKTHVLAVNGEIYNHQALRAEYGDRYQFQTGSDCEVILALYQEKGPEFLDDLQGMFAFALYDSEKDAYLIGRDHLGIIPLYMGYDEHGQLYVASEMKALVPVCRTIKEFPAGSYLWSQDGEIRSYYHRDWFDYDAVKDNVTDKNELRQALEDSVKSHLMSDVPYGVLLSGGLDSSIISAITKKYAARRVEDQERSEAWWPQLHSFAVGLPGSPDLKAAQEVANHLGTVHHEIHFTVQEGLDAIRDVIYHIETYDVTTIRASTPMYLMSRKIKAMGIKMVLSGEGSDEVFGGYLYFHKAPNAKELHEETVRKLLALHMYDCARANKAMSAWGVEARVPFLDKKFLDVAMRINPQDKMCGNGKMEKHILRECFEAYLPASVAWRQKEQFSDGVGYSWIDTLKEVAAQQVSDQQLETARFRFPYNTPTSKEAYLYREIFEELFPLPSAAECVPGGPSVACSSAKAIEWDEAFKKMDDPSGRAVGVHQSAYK
Sequence of UniProt P24193 (P24193 whole entry): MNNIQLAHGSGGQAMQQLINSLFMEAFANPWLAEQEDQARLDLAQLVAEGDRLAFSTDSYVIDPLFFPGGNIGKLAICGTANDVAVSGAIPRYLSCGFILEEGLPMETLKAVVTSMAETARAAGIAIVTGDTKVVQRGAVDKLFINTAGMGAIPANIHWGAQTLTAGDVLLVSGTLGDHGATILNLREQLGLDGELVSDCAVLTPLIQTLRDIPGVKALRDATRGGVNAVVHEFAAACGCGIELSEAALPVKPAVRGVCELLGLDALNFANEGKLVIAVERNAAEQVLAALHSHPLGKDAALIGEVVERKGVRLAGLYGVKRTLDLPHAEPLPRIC
Sequence of UniProt P77302 (P77302 whole entry): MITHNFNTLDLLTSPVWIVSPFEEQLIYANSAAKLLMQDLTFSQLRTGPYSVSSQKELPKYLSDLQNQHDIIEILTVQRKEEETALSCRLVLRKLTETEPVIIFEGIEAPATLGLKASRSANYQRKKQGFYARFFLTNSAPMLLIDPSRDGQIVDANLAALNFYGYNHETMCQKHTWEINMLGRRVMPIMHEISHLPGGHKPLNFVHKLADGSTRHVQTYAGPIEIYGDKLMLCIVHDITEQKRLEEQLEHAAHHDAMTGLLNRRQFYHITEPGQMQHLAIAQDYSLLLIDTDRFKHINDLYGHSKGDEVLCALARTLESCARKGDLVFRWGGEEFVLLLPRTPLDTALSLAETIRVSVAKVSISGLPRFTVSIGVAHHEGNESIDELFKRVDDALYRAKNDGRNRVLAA
Sequence of UniProt P11454 (P11454 whole entry): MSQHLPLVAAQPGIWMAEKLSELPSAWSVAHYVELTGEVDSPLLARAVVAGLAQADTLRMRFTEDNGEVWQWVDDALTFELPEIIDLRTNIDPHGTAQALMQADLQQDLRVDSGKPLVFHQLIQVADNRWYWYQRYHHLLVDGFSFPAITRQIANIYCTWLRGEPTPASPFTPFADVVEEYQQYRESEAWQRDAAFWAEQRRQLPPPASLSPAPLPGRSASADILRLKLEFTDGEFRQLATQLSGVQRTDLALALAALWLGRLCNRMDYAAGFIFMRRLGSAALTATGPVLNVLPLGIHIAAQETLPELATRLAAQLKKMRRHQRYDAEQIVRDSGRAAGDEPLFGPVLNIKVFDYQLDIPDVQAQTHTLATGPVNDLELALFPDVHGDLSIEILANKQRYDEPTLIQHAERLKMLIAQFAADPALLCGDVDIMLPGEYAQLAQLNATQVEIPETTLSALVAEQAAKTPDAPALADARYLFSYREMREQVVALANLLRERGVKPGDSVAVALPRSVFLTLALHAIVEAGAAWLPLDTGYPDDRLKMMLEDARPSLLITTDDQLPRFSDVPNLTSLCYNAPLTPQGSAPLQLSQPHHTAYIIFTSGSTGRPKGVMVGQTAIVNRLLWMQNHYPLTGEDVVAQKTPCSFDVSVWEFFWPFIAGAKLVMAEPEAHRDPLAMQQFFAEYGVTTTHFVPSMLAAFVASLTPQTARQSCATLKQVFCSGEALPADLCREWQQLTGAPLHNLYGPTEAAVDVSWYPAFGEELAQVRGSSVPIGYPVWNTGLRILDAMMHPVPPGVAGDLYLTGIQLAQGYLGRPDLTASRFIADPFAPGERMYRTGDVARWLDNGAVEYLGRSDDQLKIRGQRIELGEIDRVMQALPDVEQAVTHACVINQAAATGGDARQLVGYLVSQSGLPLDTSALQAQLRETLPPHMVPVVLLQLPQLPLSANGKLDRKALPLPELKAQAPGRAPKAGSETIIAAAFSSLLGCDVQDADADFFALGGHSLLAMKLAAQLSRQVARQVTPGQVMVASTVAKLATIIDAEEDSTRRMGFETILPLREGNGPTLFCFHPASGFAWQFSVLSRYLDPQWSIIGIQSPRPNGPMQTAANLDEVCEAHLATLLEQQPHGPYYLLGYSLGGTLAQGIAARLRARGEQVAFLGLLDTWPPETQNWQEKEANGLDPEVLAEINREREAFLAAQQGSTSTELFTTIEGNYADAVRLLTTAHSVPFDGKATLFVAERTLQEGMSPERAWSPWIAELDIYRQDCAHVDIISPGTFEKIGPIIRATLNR
Sequence of UniProt P77374 (P77374 whole entry): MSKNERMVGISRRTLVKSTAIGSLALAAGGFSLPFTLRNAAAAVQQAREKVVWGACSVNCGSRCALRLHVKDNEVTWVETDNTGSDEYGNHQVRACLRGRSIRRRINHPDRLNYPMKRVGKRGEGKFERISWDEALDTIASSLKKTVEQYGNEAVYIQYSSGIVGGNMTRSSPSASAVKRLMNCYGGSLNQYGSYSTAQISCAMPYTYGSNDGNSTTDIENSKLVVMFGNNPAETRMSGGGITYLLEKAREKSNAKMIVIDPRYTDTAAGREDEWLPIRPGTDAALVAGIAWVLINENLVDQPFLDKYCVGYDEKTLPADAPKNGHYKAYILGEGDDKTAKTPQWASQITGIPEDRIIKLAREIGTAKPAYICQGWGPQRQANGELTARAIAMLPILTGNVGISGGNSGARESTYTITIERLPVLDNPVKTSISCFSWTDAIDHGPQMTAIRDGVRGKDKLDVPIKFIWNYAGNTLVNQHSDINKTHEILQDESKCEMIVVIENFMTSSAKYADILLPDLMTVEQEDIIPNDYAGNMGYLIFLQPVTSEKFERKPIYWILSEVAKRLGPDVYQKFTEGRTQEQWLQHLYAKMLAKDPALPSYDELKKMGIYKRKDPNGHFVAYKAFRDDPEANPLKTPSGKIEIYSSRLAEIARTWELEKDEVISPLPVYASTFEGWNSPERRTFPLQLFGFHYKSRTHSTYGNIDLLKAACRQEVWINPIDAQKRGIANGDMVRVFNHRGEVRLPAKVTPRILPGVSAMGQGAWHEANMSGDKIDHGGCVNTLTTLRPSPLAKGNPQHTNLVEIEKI
Sequence of UniProt P06987 (P06987 whole entry): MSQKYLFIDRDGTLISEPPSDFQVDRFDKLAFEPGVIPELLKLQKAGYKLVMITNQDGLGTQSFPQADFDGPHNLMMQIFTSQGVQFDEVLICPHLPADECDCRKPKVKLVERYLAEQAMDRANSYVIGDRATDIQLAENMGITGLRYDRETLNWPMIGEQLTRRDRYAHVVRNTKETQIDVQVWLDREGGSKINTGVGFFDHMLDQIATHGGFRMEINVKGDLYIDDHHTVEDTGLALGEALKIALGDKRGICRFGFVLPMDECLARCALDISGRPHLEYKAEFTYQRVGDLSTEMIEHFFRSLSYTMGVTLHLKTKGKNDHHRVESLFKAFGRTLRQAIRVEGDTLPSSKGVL
Sequence of UniProt Q46868 (Q46868 whole entry): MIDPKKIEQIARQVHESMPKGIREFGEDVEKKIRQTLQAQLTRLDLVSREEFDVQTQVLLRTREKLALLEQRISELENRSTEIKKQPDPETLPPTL
Sequence of UniProt P0ACW4 (P0ACW4 whole entry): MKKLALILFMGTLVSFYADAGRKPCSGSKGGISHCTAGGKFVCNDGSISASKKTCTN

Target | log2 fold change
UniProt P21866 (peptide sequence: RHSATTAPDPLVK, peptide start residue: 118) | 1.65
UniProt P15082 (peptide sequence: QRQAAILEYLQK, peptide start residue: 5) | 2.18
UniProt P76273 (peptide sequence: CGISNVALTHFDGR, peptide start residue: 165) | 0.512
UniProt P21507 (peptide sequence: DVLGSAPTGTGK, peptide start residue: 43) | -3.34
UniProt P09029 (peptide sequence: DVFPIIADR, peptide start residue: 72) | -2.73
UniProt P32125 (peptide sequence: AGAAQTIVASQQR, peptide start residue: 63) | -0.686
UniProt P77374 (peptide sequence: INHPDRLNYPMKR, peptide start residue: 106) | -0.781
UniProt P11454 (peptide sequence: IELGEIDR, peptide start residue: 867) | -1.19
UniProt P23894 (peptide sequence: SVGGEVIEQPR, peptide start residue: 61) | 2.55
UniProt P77302 (peptide sequence: KEEETALSCR, peptide start residue: 80) | -1.39
UniProt Q06065 (peptide sequence: FSSENQR, peptide start residue: 334) | -2.8
UniProt P18392 (peptide sequence: EHIFEPFVR, peptide start residue: 367) | -1.71
UniProt P26646 (peptide sequence: ESTHEYLK, peptide start residue: 181) | 0.217
UniProt P28634 (peptide sequence: WRVTDAGFEVFALEPR, peptide start residue: 220) | 0.789
UniProt P24188 (peptide sequence: NHYEYEVGHFENALEIPADTFR, peptide start residue: 157) | 0.32
UniProt P68398 (peptide sequence: EVPVGAVLVHNNR, peptide start residue: 27) | 0.483
UniProt P20083 (peptide sequence: VQDLQVVGTCGKR, peptide start residue: 147) | -1.89
UniProt P15254 (peptide sequence: QALIDANLR, peptide start residue: 169) | -0.778
UniProt P00960 (peptide sequence: AVAEAYYASREALGFPMCNKDK, peptide start residue: 282) | 0.93
UniProt P37647 (peptide sequence: LTGGSAEDAAK, peptide start residue: 275) | -1.34

Target | log2 fold change
UniProt P29131 (peptide sequence: MAGHTNCIR, peptide start residue: 306) | -0.526
UniProt P76422 (peptide sequence: NTHGTGCTLSAALAALRPR, peptide start residue: 207) | -1.45
UniProt P22106 (peptide sequence: QALEDSVK, peptide start residue: 214) | -0.816
UniProt P21151 (peptide sequence: ISTTLLNLMERK, peptide start residue: 352) | 0.834
UniProt P0AD19 (peptide sequence: GLAMGTASHALGTAR, peptide start residue: 178) | -0.978
UniProt P15038 (peptide sequence: LHTEDITAR, peptide start residue: 265) | -2.37
UniProt P24193 (peptide sequence: AVVTSMAETAR, peptide start residue: 111) | -1.88
UniProt P77252 (peptide sequence: DEPLTLLK, peptide start residue: 148) | 0.328
UniProt P52101 (peptide sequence: AMIFEPFFQGSHQR, peptide start residue: 414) | 0.36
UniProt P0AD57 (peptide sequence: QRAEEEADKAIAALQVLPDTPWR, peptide start residue: 286) | 0.56
UniProt P06987 (peptide sequence: VGDLSTEMIEHFFR, peptide start residue: 290) | -1.32
UniProt Q46868 (peptide sequence: QVHESMPK, peptide start residue: 13) | -0.305
UniProt P77611 (peptide sequence: LFSAFRK, peptide start residue: 4) | 0.344
UniProt P26281 (peptide sequence: ALGDIPESHILTVSSFYR, peptide start residue: 25) | -3.29
UniProt P0C0T5 (peptide sequence: WTSAQLLRPQALDLVSR, peptide start residue: 130) | 0.388
UniProt P0ACW4 (peptide sequence: GGISHCTAGGK, peptide start residue: 30) | -0.911
UniProt P37025 (peptide sequence: VVWLGMR, peptide start residue: 87) | -0.685
UniProt P33940 (peptide sequence: EYYPQAK, peptide start residue: 403) | -1.61
UniProt P76035 (peptide sequence: TIATFQAYLGHPVR, peptide start residue: 176) | 0.609
UniProt P10908 (peptide sequence: VDAGSWYSK, peptide start residue: 79) | -0.858
